# Test results published in PubChem BioAssay (NCATS).
# Results filed as inconclusive are left out. Where a call stands in place of a potency, no number is given. A number with no mark means an inactive call. Active and inactive are the calls of the source. Calls follow the shape of the dose curve; as a rule, active = well fitted curve in the direction sought with a large enough effect; inconclusive = small, poorly fitted or top-dose-only effect, or another doubt; inactive = no such curve, though single readings can be large; an effect the other way counts as inactive or inconclusive.
# Legend:
# [1] = target: Cellular tumor antigen p53 (Homo sapiens) (UniProt P04637); assay: Primary qHTS for small molecule compounds that upregulate eGFP-tagged delta133p53alpha (in N-terminal) cells. (AID 2060322); details: NCI-H358 eGFP-delta133p53alpha fluorescence, 24 h; activation: active compounds read high; also: nearly all actives have a fitted effect of over 75% in size; also: potency is read from the fitted curve at half-maximal effect
# Outline: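 NCI-H358 cells pre-induced 24 h with 10 ng/ml doxycycline to express N-terminal eGFP-delta133p53alpha, then dosed 24 h at 37C without doxycycline; fixed, Hoechst-stained, GFP intensity by laser scanning cytometry, normalized to DMSO (0%) and 57.5 uM 5-azacytidine (100%).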
# [2] = target: Aldehyde dehydrogenase, mitochondrial (Homo sapiens) (UniProt P05091); assay: qHTS for Inhibitors of the Aldehyde Dehydrogenase Family (ALDH2) Primary screen (AID 2061308); details: ALDH2 enzyme inhibition qHTS, 1536-well; series mostly up to 56 µM; also: nearly all actives have a fitted effect of over 55% in size
# [3] = target: Retinaldehyde dehydrogenase 3 (Homo sapiens) (UniProt P47895); assay: qHTS for Inhibitors of the Aldehyde Dehydrogenase Family (ALDH1A3) Primary screen (AID 2061315); details: ALDH inhibition qHTS; series mostly up to 56 µM
# Chain of Cellular tumor antigen p53 (Homo sapiens) (P04637 whole entry, looked up): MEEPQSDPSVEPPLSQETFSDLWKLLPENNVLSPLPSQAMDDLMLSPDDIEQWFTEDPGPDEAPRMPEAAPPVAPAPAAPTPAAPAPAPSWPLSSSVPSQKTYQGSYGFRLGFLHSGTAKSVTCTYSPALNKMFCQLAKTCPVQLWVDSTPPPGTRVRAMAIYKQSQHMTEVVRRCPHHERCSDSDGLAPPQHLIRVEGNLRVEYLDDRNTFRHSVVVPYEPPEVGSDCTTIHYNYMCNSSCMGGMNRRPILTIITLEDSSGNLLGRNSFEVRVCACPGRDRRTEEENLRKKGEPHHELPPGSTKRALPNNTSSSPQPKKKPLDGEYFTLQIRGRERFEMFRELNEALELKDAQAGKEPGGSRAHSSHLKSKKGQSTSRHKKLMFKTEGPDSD
SMILES,activation [1] [%],Potency [2],Potency [3],"activity change, negative = inhibition [2]","activity change, negative = inhibition [3]",Potency [1]
COC(=O)C1=C2Nc3ccccc3C23CCN2CCCC(C(C)O)(C1)C23 (stereo not drawn),18.8,inactive,inactive,,,
CC(C)c1ccc2c(c1)C(O)CC1C(C)(CO)CCCC21C (stereo not drawn),-12.5,inactive,inactive,,,
CC1(CO)CC[C@]2(C(=O)O[C@@H]3O[C@H](CO)[C@@H](O)[C@H](O)[C@H]3O)CC[C@]3(C)C(=CCC4[C@@]5(C)CC[C@H](O[C@@H]6O[C@H](C(=O)O)[C@@H](O)[C@H](O)[C@H]6O)C(C)(C)C5CC[C@]43C)C2C1 (stereo partly drawn),-4.46,inactive,inactive,,,
COC(=O)C[C@H]1C(C)(C)[C@H](OC(C)=O)C2CC3=C4CC(=O)O[C@@H](c5ccoc5)[C@]4(C)CCC3[C@@]1(C)C2=O (stereo partly drawn),2.68,inactive,inactive,,,
CCC1C(=O)OC23C=C[C@@H]4C(C(=O)O)=CO[C@H](O[C@@H]12)[C@@H]43 (stereo partly drawn),7.63,inactive,inactive,,,
COC1C(O)C(OC2CCC3(C)C(CCC45CCC6C7(COC(=O)C7)OC4(O)C6(C)CCC35)C2)OC(C)C1OC1OC(CO)C(OC2OC(CO)C(O)C(O)C2O)C(O)C1O (stereo not drawn),1.53,inactive,inactive,,,
CCC/C=C1\OC(=O)C2=C1CCC(O)C2O (stereo not drawn),12.2,inactive,inactive,,,
CC1(C)CC[C@]2(C(=O)O)CC[C@]3(C)C(=CCC4[C@@]5(C)CCC(O[C@@H]6OC[C@H](O)[C@H](O)[C@H]6O[C@@H]6O[C@H](CO)[C@@H](O)[C@H](O)[C@H]6O)[C@@](C)(CO)C5CC[C@]43C)[C@@H]2C1 (stereo partly drawn),14.3,inactive,inactive,,,
C=C1C[C@H](O)[C@@H](O)[C@@]2(C)C1[C@@H](O)[C@H]1OC(=O)C3[C@@H](C)[C@@H](O)[C@H](O)C2[C@]31C (stereo partly drawn),0.763,inactive,inactive,,,
NC(=O)NCCCC(NC(=O)Cc1ccccc1)C(=O)O (stereo not drawn),-1.79,inactive,inactive,,,
C/C1=C\CCC2=C[C@@H](OC2=O)c2c(C)coc2C1,13.4,inactive,inactive,,,
CC1CC(O)C2(C)C(C(=O)O)=CCCC2C1(C)CCc1ccoc1 (stereo not drawn),8.93,inactive,inactive,,,
CC(C)(C)NS(=O)(=O)c1cncc(-c2cc(F)c3nc(N)nn3c2)c1,5.36,inactive,inactive,,,
CC1(C)CC[C@]2(C(=O)O)CC[C@]3(C)C(=CCC4[C@@]5(C)CC[C@H](O)C(C)(C)C5CC[C@]43C)C2C1 (stereo partly drawn),-0.763,inactive,inactive,,,
CCOc1cccc(NC(=O)c2ccc(N3CCCC3)c(C(F)(F)F)c2)c1,5.67,inactive,inactive,,,
COC(=O)[C@H](Cc1ccc([N+](=O)[O-])cc1)NC(=O)c1cccc2ccccc12,11.5,inactive,inactive,,,
C#CCCCn1cc(-c2cccc3c2N[C@H](C)CC(=O)N3)cn1,8.93,inactive,inactive,,,
CC(C)=C[C@@H]1[C@H](CO[C@@H]2O[C@H](CO)[C@@H](O)[C@H](O)[C@H]2O)C1(C)C,-9.82,inactive,inactive,,,
CC1=C[C@H](O)[C@H]2C(C)(C)CCC[C@]2(C)[C@@]1(O)CO,-2.68,inactive,inactive,,,
CC1OC(OC2C(CO)OC(OCC3OC(OC(=O)C45CCC(C)(C)CC4C4=CCC6C7(C)CCC(OC8OC(C(=O)O)C(O)C(OC9OC(CO)C(O)C(O)C9O)C8O)C(C)(C)C7CCC6(C)C4(C)CC5)C(O)C(O)C3O)C(O)C2O)C(O)C(O)C1O (stereo not drawn),18.3,,,-0.0745% [at 11.2 µM],-5.8% [at 11.2 µM],
CC12CCC3c4ccc(O)cc4CCC3C1CCC2OC1OC(C(=O)O)C(O)C(O)C1O (stereo not drawn),-11.7,inactive,inactive,,,
CC1=CC(=O)CC(C)(C)[C@@]1(O)/C=C/C(C)O[C@@H]1O[C@H](CO)[C@@H](O)[C@H](O)[C@H]1O (stereo partly drawn),15.3,inactive,inactive,,,
O=C(CO)[C@@H](O)[C@H](O[C@@H]1O[C@H](CO)[C@H](O)[C@H](O)[C@H]1O)[C@H](O)CO,28.3,inactive,inactive,,,
CC(C#N)C(C)O[C@@H]1O[C@H](CO)[C@@H](O)[C@H](O)[C@H]1O (stereo partly drawn),24.1,inactive,inactive,,,
CCOc1ccc(-c2nn3ncccc3c2-c2ccc(S(C)(=O)=O)cc2)cc1,-4.46,inactive,inactive,,,
C=C[C@@]1(C)CCC2C(=CCC3[C@]2(C)CCC[C@@]3(C)C(=O)O)C1 (stereo partly drawn),-12.2,inactive,inactive,,,

SMILES,activation [1] [%],Potency [2],Potency [3],"activity change, negative = inhibition [2]","activity change, negative = inhibition [3]",Potency [1]
CC(C)CNC(=O)/C=C/CCCCc1ccc2c(c1)OCO2,10.7,inactive,inactive,,,
C=C(CO)C(=O)O[C@H]1C[C@@]23O[C@@H]2CC/C(=C/[C@H]2OC(=O)C(=C)[C@H]12)CO[C@H]3O,26.8,inactive,inactive,,,
CC[C@@H](O)C[C@@H]1C(C)=C[C@@H]2CCCC[C@@H]2[C@@]1(C)C(=O)O,-6.87,inactive,inactive,,,
CCC(C)C(=O)OC1CC(O)C23C4OCC5(C(O)CC2C1(C)C(O)O4)C3C(=O)CC1(C)C(c2ccoc2)CC2OC215 (stereo not drawn),22.1,inactive,inactive,,,
COc1ccc(CCO[C@@H]2O[C@H](CO[C@@H]3OC[C@H](O)[C@H](O)[C@H]3O)[C@@H](O)[C@H](O)[C@H]2O)cc1,-20.6,inactive,inactive,,,
CC1=CC(=O)OC(C)(CC(C)(O)C(=O)O)C1 (stereo not drawn),-15.3,inactive,inactive,,,
C/C=C(\C)C(=O)O[C@H]1C=CC(=O)O[C@H]1/C=C/[C@H](O)[C@@H](C)O,,inactive,inactive,,,21.3 µM (active)
COc1cc(O)cc(/C=C/c2cccc(O)c2)c1,-8.93,inactive,inactive,,,
Cc1[nH]c2ccccc2c1CCNC(=O)c1ccccc1F,-0.477,inactive,inactive,,,
COc1ccc(/C=C/C(=O)O[C@@H]2[C@@H](O)[C@H](C)O[C@@H](OC3C4C=COC(O[C@@H]5O[C@H](CO)[C@@H](O)[C@H](O)[C@H]5O)C4C4(CO)OC34)[C@@H]2O)cc1OC (stereo partly drawn),-13,inactive,inactive,,,
CC1(C)CC[C@]2(C(=O)O[C@@H]3O[C@H](CO)[C@@H](O)[C@H](O)[C@H]3O)CC[C@]3(C)C(=CCC4[C@@]5(C)C[C@@H](O)[C@H](O)C(CO)(CO)C5CC[C@]43C)C2[C@@H]1O (stereo partly drawn),-15.3,inactive,inactive,,,
NCCOCCOCCNC(=O)Cc1ccc(Nc2nc(NCc3ccc(F)cc3)nc(NCC3CCCCC3)n2)cc1,2.33,inactive,inactive,,,
COC(=O)C1C(c2ccc(O)cc2)C(C(=O)OC)C1c1ccc(O)cc1 (stereo not drawn),-16.1,inactive,inactive,,,
C[C@H]1[C@H](C)CC[C@]2(C(=O)O[C@@H]3O[C@H](CO)[C@@H](O)[C@H](O)[C@H]3O)CC[C@]3(C(=O)O)C(=CCC4[C@@]5(C)CC[C@H](O[C@@H]6O[C@H](CO)[C@@H](O)[C@H](O)[C@H]6O)C(C)(C)C5CC[C@]43C)[C@H]12 (stereo partly drawn),2.68,inactive,inactive,,,
CC(C)C(=O)OC[C@H]1O[C@H](O[C@H]2O[C@H](CO)[C@@H](O)[C@H](O)[C@H]2O)[C@H](O)[C@@H](O)[C@@H]1O,-6.11,inactive,inactive,,,
COc1c2ccoc2nc2c(OC)c(O[C@@H]3O[C@@H](C)[C@H](O)[C@@H](O[C@@H]4O[C@H](CO)[C@@H](O)[C@H](O)[C@H]4O)[C@H]3OC(C)=O)ccc12,27.7,inactive,inactive,,,
COC(=O)C[C@H]1C(C)(C)[C@H](OC(=O)C(C)C)[C@@]2(O)C(=O)[C@]1(C)C1CC[C@]3(C)C(CC(=O)O[C@H]3c3ccoc3)[C@]13O[C@@H]32 (stereo partly drawn),-17.6,inactive,inactive,,,
CC1(C)O[C@H]2CC(=O)OC[C@@]23C1=C(O)C(=O)[C@]1(C)C3CC[C@@]2(C)[C@H](c3ccoc3)OC(=O)[C@H]3O[C@]321 (stereo partly drawn),-13,inactive,inactive,,,
C[C@]1(OC(=O)/C=C\c2ccc(O)cc2)C[C@@H](O)[C@]2(O)C=CO[C@@H](O[C@@H]3O[C@H](CO)[C@@H](O)[C@H](O)[C@H]3O)C12 (stereo partly drawn),23.7,inactive,inactive,,,
CC(=O)O[C@H]1[C@@H](O)[C@H](O[C@H]2[C@@H]3C=CO[C@@H](O[C@H]4O[C@@H](CO)[C@H](O)[C@@H](O)[C@@H]4O)[C@@H]3[C@@]3(CO)O[C@@H]23)O[C@@H](C)[C@@H]1OC(=O)/C=C/c1ccccc1,-17.9,inactive,inactive,,,
CC1=C2C(O)C(=O)OC(c3ccoc3)C2(C)CCC1O (stereo not drawn),-16,inactive,inactive,,,
COC(=O)c1ccccc1O[C@@H]1O[C@H](CO)[C@@H](O)[C@H](O)[C@H]1O[C@@H]1O[C@@H](C)[C@H](O)[C@@H](O)[C@H]1O,-10.7,inactive,inactive,,,
CCC(NC(=O)CC(NC(=O)C(CO)NC(=O)C(CC)NC(=O)c1ccc[nH]1)c1ccccc1)C(=O)O (stereo not drawn),23.7,inactive,inactive,,,
C[C@H](Oc1ccc(S(C)(=O)=O)cc1C(=O)N1CCN(c2ncc(C(F)(F)F)cc2F)CC1)C(F)(F)F,4.46,inactive,inactive,,,
CC1(CO)CC(O)C2(C)CCC3(C)C(=CCC4C5(C=O)CCC(OC6OC(C(=O)O)C(O)C(O)C6OC6OC(C(=O)O)C(O)C(O)C6O)C(C)(C)C5CCC43C)C2C1 (stereo not drawn),-10.7,inactive,inactive,,,
